The supplement of paper PMC7411640
Where a name gives a salt, the structure may show the parent alone.

tested on: MDA-MB-468; assay: phospho-S6 immunofluorescence (DAPI-normalised), per-plate z-score; higher = higher phospho-S6 signal (less pathway suppression); conditions: co-treatment: GDC0941 450 nM; 24 h
Procedure: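 GPCR-targeted compound library (MedChemExpress HY-L006) tested on MDA-MB-468 PTEN-null TNBC cells in 384-well plates at 0.1, 1 or 10 uM, combined with vehicle, GDC0941 450 nM or lapatinib 1 uM, for 24 h. Phospho-S6 (S240/244) immunofluorescence normalised to DAPI and expressed as a per-plate z-score; values are the mean of biological triplicates.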

For CSCC[C@H](NC(=O)[C@H](Cc1ccccc1)NC(=O)CNC(=O)CNC(=O)[C@@H](N)Cc1ccc(O)cc1)C(=O)O (compound 10 µM), which “phospho-S6 immunofluorescence (z-score)” value is on record?
Its value is -0.41.

Which “phospho-S6 immunofluorescence (z-score)” value does the source give for CN(C)C(=O)Oc1cc(OC(=O)N(C)C)cc(C(O)CNC(C)(C)C)c1 (stereo not given) [Bambuterol (hydrochloride)] (compound 10 µM) here?
The value was -0.5.

With CNCC(O)c1ccc(O)cc1 (stereo not given) [Synephrine (hydrochloride)] (compound 10 µM) as the molecule, how does the “phospho-S6 immunofluorescence (z-score)” value read?
The value was 1.02.

Which “phospho-S6 immunofluorescence (z-score)” value does the source give for Cc1ncc(CN2CC=C(c3ccccc3)CC2)c(N)n1 [Ro 10-5824 (dihydrochloride)] (compound 10 µM) here?
Its value is -1.36.

With CCC(COC(=O)c1cc(OC)c(OC)c(OC)c1)(c1ccccc1)N(C)C (stereo not given) [Trimebutine (maleate)] (compound 10 µM) as the molecule, how does the “phospho-S6 immunofluorescence (z-score)” value read?
Its value is 1.12.

With CC(C)C[C@H](NC(=O)[C@H](Cc1ccccc1)NC(=O)CNC(=O)[C@@H](C)NC(=O)[C@@H](N)Cc1ccc(O)cc1)C(=O)O [[D-Ala2]leucine-enkephalin] (compound 10 µM) as the molecule, how does the “phospho-S6 immunofluorescence (z-score)” value read?
Its value is -0.29.

For COc1ccc2c(c1OC)CN1CCc3cc4c(cc3C1C2)OCO4 (stereo not given) [Tetrahydroberberine] (compound 10 µM), which “phospho-S6 immunofluorescence (z-score)” value is on record?
The value was -0.04.

For CN1C[C@H](C(=O)N[C@]2(C)O[C@@]3(O)[C@@H]4CCCN4C(=O)[C@H](Cc4ccccc4)N3C2=O)C[C@@H]2c3cccc4[nH]cc(c34)C[C@H]21 [Dihydroergotamine (mesylate)] (compound 10 µM), which “phospho-S6 immunofluorescence (z-score)” value is on record?
Its value is 1.05.

How did the “phospho-S6 immunofluorescence (z-score)” value turn out when CN1CCC2=C(C1)c1ccccc1Cc1ccccc12 [Setiptiline] (compound 10 µM) was run?
Its value is -0.28.

How did the “phospho-S6 immunofluorescence (z-score)” value turn out when CN1CCC(C(=O)c2cccc(NC(=O)c3c(F)cc(F)cc3F)n2)CC1 [Lasmiditan (hydrochloride)] (compound 10 µM) was run?
The value was -2.08.

With Cc1ccc2c(c1)C1(CCN(CCc3nc(-c4ccccc4)oc3C)CC1)OC(=O)N2 (compound 10 µM) as the molecule, how does the “phospho-S6 immunofluorescence (z-score)” value read?
Its value is 0.56.

CN1[C@@H]2C[C@@H](OC(=O)[C@H](CO)c3ccccc3)C[C@H]1[C@@H]1O[C@@H]12 [Scopolamine (hydrobromide)] (compound 10 µM) was tested. Which “phospho-S6 immunofluorescence (z-score)” value did it give?
The value was -1.4.

same assay, conditions: co-treatment: lapatinib 1 uM; 24 h

For COc1ccc(C(=O)c2c(C)n(CCN3CCOCC3)c3cc(I)ccc23)cc1 (compound 10 µM), which “phospho-S6 immunofluorescence (z-score)” value is on record?
Its value is -1.01.

Which “phospho-S6 immunofluorescence (z-score)” value does the source give for CN1C(=O)COc2c(C(=O)NC3CN4CCC3CC4)cc(Cl)cc21 (stereo not given) [Azasetron (hydrochloride)] (compound 10 µM) here?
The value was 0.2.

With CN(C)CCN(C)CCc1ccc(Cl)c(Cl)c1 [BD-1047 (dihydrobromide)] (compound 10 µM) as the molecule, how does the “phospho-S6 immunofluorescence (z-score)” value read?
The value was -1.41.

With COc1cc2c3c(c1OC)-c1ccccc1C[C@H]3N(C)CC2 [Nuciferine] (compound 10 µM) as the molecule, how does the “phospho-S6 immunofluorescence (z-score)” value read?
Its value is -0.74.

CN1CCC(c2c[nH]c3ccc(O)cc23)CC1 (compound 10 µM) was tested. Which “phospho-S6 immunofluorescence (z-score)” value did it give?
The value was 0.55.

For Cc1ccc2c(c1)[C@]13CCCC[C@@H]1[C@H](C2)N(C)CC3 [Dimemorfan (phosphate)] (compound 10 µM), which “phospho-S6 immunofluorescence (z-score)” value is on record?
The value was 0.09.

How did the “phospho-S6 immunofluorescence (z-score)” value turn out when O=c1[nH]c2ccccc2n1CCCN1CCC(n2c(=O)[nH]c3cc(Cl)ccc32)CC1 [Domperidone] (compound 10 µM) was run?
The value was 0.25.

For CC(C)(C)NCC(O)c1ccc(O)cc1Cl (stereo not given) (compound 10 µM), which “phospho-S6 immunofluorescence (z-score)” value is on record?
Its value is 0.7.

How did the “phospho-S6 immunofluorescence (z-score)” value turn out when NCC(O)c1ccc(O)cc1 (stereo not given) [Octopamine (hydrochloride)] (compound 10 µM) was run?
The value was 0.86.

With Cc1cccc([C@H](C)c2c[nH]cn2)c1C [Dexmedetomidine (hydrochloride)] (compound 10 µM) as the molecule, how does the “phospho-S6 immunofluorescence (z-score)” value read?
Its value is 0.38.

Oc1ccc2c3c1O[C@H]1c4[nH]c5ccccc5c4C[C@@]4(O)[C@@H](C2)N(CC2CC2)CC[C@]314 [Naltrindole (hydrochloride)] (compound 10 µM) was tested. Which “phospho-S6 immunofluorescence (z-score)” value did it give?
The value was -5.41.

How did the “phospho-S6 immunofluorescence (z-score)” value turn out when CSCC[C@H](NC(=O)[C@H](Cc1ccccc1)NC(=O)CNC(=O)CNC(=O)[C@@H](N)Cc1ccc(O)cc1)C(=O)O (compound 10 µM) was run?
The value was -0.12.

Which “phospho-S6 immunofluorescence (z-score)” value does the source give for CN(C)C(=O)Oc1cc(OC(=O)N(C)C)cc(C(O)CNC(C)(C)C)c1 (stereo not given) [Bambuterol (hydrochloride)] (compound 10 µM) here?
Its value is 0.49.

With CNCC(O)c1ccc(O)cc1 (stereo not given) [Synephrine (hydrochloride)] (compound 10 µM) as the molecule, how does the “phospho-S6 immunofluorescence (z-score)” value read?
The value was 0.35.

For Cc1ncc(CN2CC=C(c3ccccc3)CC2)c(N)n1 [Ro 10-5824 (dihydrochloride)] (compound 10 µM), which “phospho-S6 immunofluorescence (z-score)” value is on record?
The value was -1.65.

How did the “phospho-S6 immunofluorescence (z-score)” value turn out when CCC(COC(=O)c1cc(OC)c(OC)c(OC)c1)(c1ccccc1)N(C)C (stereo not given) [Trimebutine (maleate)] (compound 10 µM) was run?
Its value is 1.5.

Which “phospho-S6 immunofluorescence (z-score)” value does the source give for CC(C)C[C@H](NC(=O)[C@H](Cc1ccccc1)NC(=O)CNC(=O)[C@@H](C)NC(=O)[C@@H](N)Cc1ccc(O)cc1)C(=O)O [[D-Ala2]leucine-enkephalin] (compound 10 µM) here?
The value was 0.01.

With COc1ccc2c(c1OC)CN1CCc3cc4c(cc3C1C2)OCO4 (stereo not given) [Tetrahydroberberine] (compound 10 µM) as the molecule, how does the “phospho-S6 immunofluorescence (z-score)” value read?
Its value is -1.09.

Which “phospho-S6 immunofluorescence (z-score)” value does the source give for CN1C[C@H](C(=O)N[C@]2(C)O[C@@]3(O)[C@@H]4CCCN4C(=O)[C@H](Cc4ccccc4)N3C2=O)C[C@@H]2c3cccc4[nH]cc(c34)C[C@H]21 [Dihydroergotamine (mesylate)] (compound 10 µM) here?
The value was 0.

With CN1CCC2=C(C1)c1ccccc1Cc1ccccc12 [Setiptiline] (compound 10 µM) as the molecule, how does the “phospho-S6 immunofluorescence (z-score)” value read?
The value was -1.52.

How did the “phospho-S6 immunofluorescence (z-score)” value turn out when CN1CCC(C(=O)c2cccc(NC(=O)c3c(F)cc(F)cc3F)n2)CC1 [Lasmiditan (hydrochloride)] (compound 10 µM) was run?
The value was -3.95.

With Cc1ccc2c(c1)C1(CCN(CCc3nc(-c4ccccc4)oc3C)CC1)OC(=O)N2 (compound 10 µM) as the molecule, how does the “phospho-S6 immunofluorescence (z-score)” value read?
Its value is 0.85.

For CN1[C@@H]2C[C@@H](OC(=O)[C@H](CO)c3ccccc3)C[C@H]1[C@@H]1O[C@@H]12 [Scopolamine (hydrobromide)] (compound 10 µM), which “phospho-S6 immunofluorescence (z-score)” value is on record?
Its value is -0.16.
